Source: PubChem BioAssay (NCI)
Where “and” joins values, the source holds several entries; their conditions need not be identical. Equal values may be shown once. Compounds without any hit were thinned out: in the full panel of roughly 83,000, 20% have a hit.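 Each cell line was grown in a 96-well plate and treated with one concentration of compound for 48 hours. Values below 10 were considered active.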 Values without a mark were called inactive. Calls of active or inactive are those of the source.

The compounds below were run on HCC-2998 colon (assay: NCI-60 one-dose screen, 48 h (100 = growth as untreated, 0 = no growth, -100 = all killed)). Conditions: 10 µM unless noted.

Which growth does the source give for `O=C(CSc1nnc(-c2ccc(-c3nc4ccccc4[nH]3)cc2)o1)Nc1ccc(Br)cc1` here?
Its growth is 71.2%.

For `COc1ccc2c(c1)N=c1c-2cc2c(O)[nH]c(=S)n2c1=O`, which growth is on record?
The growth was 60.1%.

`CN(C(=O)CN1C(=O)/C(=C/c2ccco2)SC1=S)C1CCS(=O)(=O)C1` (stereo not drawn) was tested. Which growth did it give?
The growth was 104%.

Which growth does the source give for `CCOc1ccc2[nH]c(=O)c(C(c3nnnn3CC3CCCO3)N3CCN(Cc4ccccc4)CC3)cc2c1` (stereo not drawn) here?
Its growth is 122%.

How did the growth turn out when `N#CC1=C(c2cccs2)Nc2c(c(-c3ccccc3)nn2-c2ccccc2)C12C(=O)Nc1ccc(Cl)cc12` (stereo not drawn) was run?
The growth was 26.1%.

`COc1ccc(-c2nc3ccccc3n2CC(=O)N=Nc2c(O)[nH]c3ccc(OC)cc23)cc1` was tested. Which growth did it give?
Its growth is 114%.

`O=C(NC(=S)N1CCN(c2ncnc3c2cnn3-c2ccccc2)CC1)c1ccc(Br)cc1` was tested. Which growth did it give?
The growth was 90.5%.

How did the growth turn out when `COc1c(B(O)O)cc(F)cc1-c1nc2ccc3[nH]ncc3c2c2c1COCC2` was run?
The growth was 80.3%.

With `CC1=C(C(=O)Nc2ccccc2)C(c2cccc(Cl)c2Cl)n2c(nc3ccccc32)N1` (stereo not drawn) as the compound, how does the growth read?
Its growth is 25.6%.

`CC(Nc1ncnc2ccc(-c3ccc4oc(N)nc4c3)cc12)c1ccccc1` (stereo not drawn) was tested. Which growth did it give?
Its growth is 41.5%.

With `CNc1nc2ccccc2n2c(-c3ccc(O)c(O)c3)cnc12` as the compound, how does the growth read?
Its growth is 19.9%.

How did the growth turn out when `COc1cc(/C=C/C(=O)c2cnn(-c3cc(=O)[nH]c4ccc(Br)cc34)c2C)cc(OC)c1OC` was run?
Its growth is -96.8% (active).

For `COc1ccc(/C=C/C(=O)c2ccc(OC)c(S(N)(=O)=O)c2)c(C(F)(F)F)c1`, which growth is on record?
The growth was -95.4% (active).

`COc1ccc(S(=O)(=O)Nc2ccc(-c3ccc4c(c3)NC(=O)/C4=C\c3ccc[nH]3)cc2)cc1OC` was tested. Which growth did it give?
The growth was 24.2%.

`COC(=O)c1ccc(-c2c(-c3ccccc3)c(F)c3oc(C(=O)OC)c(N)c3c2-c2ccccc2)cc1` was tested. Which growth did it give?
The growth was 98.4%.

`O=C(COc1ccc(/C=C2/C(=O)Nc3ccc(Cl)cc32)cc1)Nc1ccc(Br)cc1` was tested. Which growth did it give?
Its growth is 41.6%.

Which growth does the source give for `O=C(CSc1nc2ccccc2c(=O)[nH]1)NNC(=O)c1ccccc1Cl` here?
Its growth is 113%.

`COc1ccc2[nH]cc(-c3cc4nc(-c5cn(C)c6ncccc56)cc(N)n4n3)c2c1` was tested. Which growth did it give?
Its growth is -96.5% (active).

For `COc1cc2cc(C(=O)N3C[C@@H](CCl)c4c3cc(OC(=O)N(CCC(=O)N3CCN(C)CC3)C3CCCCC3)c3ccccc43)[nH]c2c(OC)c1OC`, which growth is on record?
Its growth is -91% (active).

`CC[C@]12C=CCN3CC[C@@]4(c5ccc(OC)cc5N(C)[C@H]4[C@@](O)(C(=O)OC)[C@@H]1OC(=O)CCCC[P+](c1ccc(F)cc1)(c1ccc(F)cc1)c1ccc(F)cc1)[C@@H]32` was tested. Which growth did it give?
The growth was 19.4%.

How did the growth turn out when `O=C(Nc1nc2ccc([N+](=O)[O-])cc2s1)Nc1ccccc1F` was run?
Its growth is 23.8%.

With `O=C1C=CC(=CC=C2N(Cc3ccc4ccccc4c3)c3ccccc3N2Cc2ccc3ccccc3c2)C=C1` as the compound, how does the growth read?
Its growth is 21.1% and 33.1%.

How did the growth turn out when `O=c1[nH]c2ccccc2cc1COc1ccc(Nc2nccc(-c3ccc(Cl)cc3)n2)cc1` was run?
Its growth is 116%.

`CC1=C(C(=O)Nc2ccccc2)C(c2ccc3ccccc3c2)n2c(nc3ccccc32)N1` (stereo not drawn) was tested. Which growth did it give?
The growth was 52.3%.

Which growth does the source give for `O=C1CC(c2ccc(I)cc2)OC2C=Cc3ccccc3C12` (stereo not drawn) here?
The growth was 117%.

For `COc1ccc(C(=O)/C=C/c2ccc3c(c2)OCCO3)cc1S(N)(=O)=O`, which growth is on record?
Its growth is 99.1%.

Which growth does the source give for `O=C(Cn1c(-c2ccccc2)nc2ccccc21)N=Nc1c(O)[nH]c2ccc(Br)cc12` here?
The growth was 0.134% (active).

With `Cn1cc(-c2cc3nc(-c4cn(C)c5ncc(Br)cc45)cc(N)n3n2)c2cc(F)ccc21` as the compound, how does the growth read?
Its growth is -14.5% (active).

With `O=C1Nc2ccccc2/C1=C/C(=O)c1cc2ccccc2oc1=O` as the compound, how does the growth read?
Its growth is 140%.

For `CCC(=O)c1c2c(c3ccc4c5ccccc5ccc4n13)C(=O)c1ccccc1C2=O`, which growth is on record?
Its growth is 65.4%.

For `COc1ccc(C(=O)NNC(=O)CSc2nc3sc4c(c3c(=O)n2-c2ccc(Cl)cc2)CCCC4)cc1`, which growth is on record?
The growth was 111%.

How did the growth turn out when `Cc1nc2sccn2c1-c1nnc(SCC(C)C)o1` was run?
Its growth is 113%.

Which growth does the source give for `COc1ccc([C@H]2C(C(=O)c3ccc(Cl)cc3)C3(N[C@@H]2c2ccccc2)C(=O)Nc2ccccc23)cc1` (stereo partly drawn) here?
The growth was 13.7%.

Which growth does the source give for `CN(C)CCCNC(=S)Nc1ccc(/C=C/c2ccc(Cl)cc2)cc1` here?
The growth was -84.2% (active).

With `COc1ccc2[nH]c(=O)c(CSc3ccccc3Nc3nccc(-c4ccc(Cl)cc4)n3)cc2c1` as the compound, how does the growth read?
Its growth is 37.6%.

How did the growth turn out when `CCN(C(=O)CN1C(=O)/C(=C/c2ccco2)SC1=S)C1CCS(=O)(=O)C1` (stereo not drawn) was run?
The growth was 106%.

With `CC[C@@]12CC(C(=O)OC)=C3Nc4cc5c(cc4[C@@]34CCN(C[C@H]3O[C@H]31)[C@@H]24)[C@@H]1[C@H](O5)[C@@H](O)[C@@]2(CC)CC(C(=O)OC)=C3Nc4cc(O)ccc4[C@@]34CCN1[C@@H]24` as the compound, how does the growth read?
The growth was -85.4% (active).

With `CN(C)CCCc1ccc(Nc2cnn(C)c(=O)c2Cl)cc1` as the compound, how does the growth read?
The growth was 118%.
